Screens from PubChem BioAssay.
RmlC RmlD mix – mixture blocks RmlC and RmlD coupled enzyme activity; RmlC/RmlD coupled enzyme inhibition, 384-well mixture HTS; inhibition, % at 5.5 µM; hit rate 0.39% among 110,000; AID 1532; in the data active = inhibition above about 30%, passing the limit was not always enough
RT RNaseH block – inhibitors of HIV-1 reverse transcriptase RNase H; RT-RNase H RNA/DNA duplex cleavage, fluorescence; inhibition, % at 10 µM; hit rate 1.9% among 65,000; in the data active = inhibition above about 50%
RmlCD fluor art – shows fluorescent artifact in RmlC/RmlD assay, dose-response counter-screen. shares compounds with RmlC RmlD mix. RmlC/RmlD assay fluorescence artifact counter-screen. calls only. hit rate 96% among 360. AID 1696; call rule not given here;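 note: compound alone with no enzyme and no substrates present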
An asterisk follows results filed as active; i = inactive; . = no result shown; + = active, no number. The full list was thinned out, with hits kept by preference.

SMILES | RmlC RmlD mix | RT RNaseH block | RmlCD fluor art
COc1cc(CC(=O)N2CCc3ccccc32)cc(OC)c1OC | -7 | -36 | .
O=C(NCc1ccco1)c1cc2ccc(O)cc2oc1=O | 86* | 7 | +
CC(=O)N=c1cccc(NC(C)=O)n1O | 12 | -2 | .
CCCOc1ccc(-c2nnn(CC(=O)OCC)n2)cc1 | 15 | -2 | .
Cc1cccc2sc(NC(=O)C3CCCO3)nc12 (stereo unspecified) | 8 | -15 | .
O=C1c2ccccc2CC1Sc1nnc(-c2ccncc2)o1 (stereo unspecified) | 4 | 46 | .
CCCCCn1c(N)c(C#N)c2nc3ccccc3nc21 | -11 | -6 | .
C=CCOc1ccc(C2OC34CCCCC3C(C#N)(C#N)C2(C#N)C(=N)O4)cc1 (stereo unspecified) | 60* | . | +
COc1ccc(CCN)cc1OC | 2 | . | .
O=C(C1CCC1)N1CCc2cc(S(=O)(=O)NC3CCCc4ccccc43)ccc21 (stereo unspecified) | -1 | . | .
COCCN(CCOC)Cc1c(O)ccc2c3c(c(=O)oc12)CCC3 | 158 | -3 | .
Cn1c(=O)c2c(nc(NCCO)n2CCc2ccccc2)n(C)c1=O | -12 | 1 | .
COCCCn1c(=NC(=O)c2ccncc2)c(C#N)cc2c(=O)n3cccc(C)c3nc21 | 104* | -9 | +
CCC(C)[C@H](NC(=O)NCCCc1ccccc1)C(=O)OC (stereo partly specified) | -9 | . | .
CN(C)C(=O)COc1ccc2cc(-c3ccccc3)c(=O)oc2c1 | 55* | -4 | +
O=C(NCC1CCCO1)c1cc(-c2ccco2)nc2ccccc12 (stereo unspecified) | 53* | 10 | +
O=C1Nc2ccccc2SC(c2ccccc2)C1O (stereo unspecified) | 22 | 48 | .
CCN(CC)C(=O)c1sc2nc(N3CCOCC3)c3c(c2c1N)CCCC3 | -90 | . | .
C=C(C)CSc1nc2c(cc1C#N)CCC2 | 7 | -51 | .
CCc1c(C)c2cc(Cl)c(O)c(CN(CC)CC)c2oc1=O | 106* | -9 | +
CCc1c(C)c2ccc(O)c(CN(C)C)c2oc1=O | 131* | -9 | +
CN(C)S(=O)(=O)c1ccc(-c2cn3ccccc3n2)cc1 | 40* | . | +
N#Cc1ccc(OCC(=O)NCCc2ccccn2)cc1 | 7 | . | .
COc1ccc(S(=O)(=O)Nc2cc(C(C)C)c(O)cc2C)cc1 | -18 | -6 | .
COCCCN(C(=O)Nc1ccc(C)c(C)c1)C(C)c1ccccn1 (stereo unspecified) | -12 | -6 | .
SMILES | RmlC RmlD mix | RT RNaseH block | RmlCD fluor art
CC(C)(C)N1C(=O)Cc2c1nc(N)c1c(N)nc(N3CCCCC3CO)c(C#N)c21 (stereo unspecified) | 35* | -19 | +
Cc1ccc(S(=O)(=O)N(C)c2cc(S(=O)(=O)N3CCC(C)CC3)c(C)cc2C)cc1 | -16 | . | .
CCCCCCc1cc2cc(-c3nnc(-c4ccccc4OC)o3)c(=O)oc2cc1O | 181* | . | +
CC(C)Cc1cc(C(=O)Nc2sc3c(c2C#N)CCC3)no1 | 7 | . | .
O=C(O)CC1(Cc2nc(-c3cccs3)no2)CCCC1 | -11 | -16 | .
COc1ccc(-n2nnnc2SCc2nc3ccccc3s2)cc1 | -7 | . | .
CCCCOP(=O)(c1ccc(N(C)C)cc1)C(O)c1ccncc1 (stereo unspecified) | -12 | -1 | .
CC(Oc1ccc2oc(-c3ccccc3)c(C(=O)O)c2c1)C(=O)O (stereo unspecified) | 58* | -2 | +
O=C(O)c1cc2c(ccc3ccccc32)oc1=O | 82* | . | +
O=C(CSCCO)Nc1cccc(C(F)(F)F)c1 | -7 | -13 | .
CCOC(=O)Nc1ccc2c(CN3C(=O)NC(CC)(CC)C3=O)cc(=O)oc2c1 | 38 | . | .
CC(C)NS(=O)(=O)c1ccc(CCC(=O)NCc2ccc3c(c2)OCO3)cc1 | -7 | . | .
Cc1ccc(C(=O)CSc2ccccn2)cc1 | -14 | -9 | .
CNc1nc2c(c(=O)n(C)c(=O)n2C)n1Cc1ccccc1 | -2 | -1 | .
CCC(=O)Nc1c(OC(=O)CC)ccc2c(C)cc(=O)oc12 | + | -9 | +
CCc1cc(=O)oc2cc(OC(C)=O)cc(OC(C)=O)c12 | . | -5 | +
COc1ccc(OC)c(CNc2nc3ccccc3n2CCN2CCCCC2)c1 | -10 | -3 | .
CSc1nc(C)cc(C)c1C#N | 12 | . | .
COc1ccc(-c2nc(C#N)c(N3CCOCC3)o2)cc1OC | 26 | -20 | .
Cc1ccc(Cn2c(Sc3ncccn3)nc3c2c(=O)[nH]c(=O)n3C)cc1 | 26 | 4 | .
CC(C)CC(C(=O)Oc1ccc2c3c(c(=O)oc2c1)CCC3)N1C(=O)c2ccccc2C1=O (stereo unspecified) | . | . | +
COc1ccccc1N=c1oc2cc(O)ccc2cc1C(N)=O | 40* | -25 | +
Cn1c2ccccc2c2nnc(SCN3C(=O)c4ccccc4C3=O)nc21 | . | -2 | .
CC(c1ccccc1)C1C(C#N)=C(N)OC2=C1C(=O)CC(C)(C)C2 (stereo unspecified) | 6 | -7 | .
